Test results: the supplement of paper PMC12024529

tested on: HEK293 WT BDD-FVIII-Gluc; test: secreted FVIII-Gluc luciferase Z-score vs DMSO control; higher = more FVIII-Gluc secretion; settings: 5 µM
Method: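 Natural plant-compound library (480 compounds, ST catalogue IDs) screened on HEK293 cells stably expressing WT BDD-FVIII-Gaussia luciferase fusion at 5 µM. Secreted Gluc activity in the medium is given as a Z-score relative to DMSO controls.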

Row | SMILES | secreted FVIII-Gluc luciferase Z-score
1 | COc1cc2c(cc1O)C[C@H]1c3c(cc(OC)c(O)c3-2)CCN1C | 0.61
2 | COc1cc2c(cc1OC)C13CCN4CC5=CCOC6CC(=O)N2C1C6C5CC43 (stereo not given) | 0.159
3 | C=C[C@H]1CN2CCC1CC2c1[nH]c2ccccc2c1CCO (stereo not given in full) | 0.502
4 | CC(C)(C)[C@]1(O)C[C@@H]2OC(=O)C[C@@]23C(=O)O[C@@H]2OC(=O)[C@H](O)[C@]213 | -0.32
5 | C[C@H]1CCC/C=C/C2C[C@H](O)C[C@H]2[C@H](O)/C=C/C(=O)O1 (stereo not given in full) | -4.99
6 | CCCN1C[C@H](CSC)C[C@@H]2c3cccc4[nH]cc(c34)C[C@H]21 | 0.385
7 | CN1C[C@H](CNC(=O)OCc2ccccc2)C[C@@H]2c3cccc4c3c(cn4C)C[C@H]21 | -0.629
8 | CC1(C)S[C@@H]2[C@H](N)C(=O)N2[C@H]1C(=O)O | -1.19
9 | CCC1(O)C(=O)OCc2c1cc1n(c2=O)Cc2cc3ccccc3nc2-1 (stereo not given) | -3.23
10 | COc1cc2c(cc1O)CC1c3c(cc(O)c(OC)c3-2)CCN1C (stereo not given) | -0.91
11 | CO[C@]12C[C@@H](COC(=O)c3cncc(Br)c3)CN(C)[C@@H]1Cc1cn(C)c3cccc2c13 | 0.94
12 | CCC1CN2CCC1CC2C(O)c1ccnc2ccccc12 (stereo not given) | 0.33
13 | CC(C)(O)[C@@H]1[C@H]2OC(=O)[C@@H]1[C@]1(O)C[C@H]3O[C@]34C(=O)O[C@H]2[C@]14C | -0.634
14 | CC12C(=O)OC(=O)C1(C)C1CCC2O1 (stereo not given) | -4.31
15 | COc1cc2c(cc1OC)-c1c(OC)c(OC)c(CO)c3c1C(C2)N(C)CC3 (stereo not given) | -0.0378
16 | C[C@]12CC[C@H](O)C[C@@H]1CC[C@@H]1[C@@H]2CC[C@]2(C)C(=O)CC[C@@H]12 | 0.049
17 | CC1=NCCc2c1[nH]c1cc(O)ccc21 | -0.262
18 | C=C(C)[C@@H]1[C@H]2OC(=O)[C@@H]1[C@]1(O)C[C@H]3O[C@]34C(=O)O[C@H]2[C@]14C | 0.972
19 | CCCCCC[C@H]1C(=O)O[C@H](C)[C@H](NC(=O)c2cccc(NC=O)c2O)C(=O)O[C@@H](C)[C@@H]1OC(=O)CC(C)C | -3.29
20 | COc1cc2c(cc1OC)-c1c(OC)c(OC)c(C=O)c3c1[C@H](C2)N(C)CC3 | 0.0709

Row | SMILES | secreted FVIII-Gluc luciferase Z-score
21 | COc1cc2c(c(OC)c1OC)-c1ccc(OC)c(=O)cc1C(NC(C)=O)CC2 (stereo not given) | -6.65
22 | COc1ccc2c(c1OC)C(=O)O[C@@H]2[C@H]1c2cc3c(cc2CCN1C)OCO3 | 1.04
23 | C[C@@H]1C[C@@H]([C@H](O)CC2CC(=O)NC(=O)C2)C(=O)[C@@H](C)C1 | -7.2
24 | CN1CC(C(=O)NC2(C)OC3(O)C4CCCN4C(=O)C(Cc4ccccc4)N3C2=O)C=C2c3cccc4[nH]cc(c34)CC21 (stereo not given) | 0.871
25 | C/C=C1/CN2CC[C@]34C(=C(C=O)[C@H]1C[C@H]23)Nc1ccccc14 | 0.372
26 | CN1[C@@H]2CC[C@H]1CC(OC(=O)C(CO)c1ccccc1)C2 (stereo not given in full) | -0.395
27 | CC(C)[C@@]1(NC(=O)[C@@H]2C[C@@H]3c4cccc5[nH]cc(c45)C[C@H]3N(C)C2)O[C@@]2(O)[C@@H]3CCCN3C(=O)[C@H](Cc3ccccc3)N2C1=O | -0.176
28 | O=c1ccc2cc(OC3OC(CO)C(O)C(O)C3O)c(O)cc2o1 (stereo not given) | 0.455
29 | COc1cc([C@@H]2c3cc4c(cc3[C@H](O)[C@H]3COC(=O)[C@H]23)OCO4)cc(OC)c1OC | -3.94
30 | COc1ccn(C)c(=O)c1C#N | -0.599
31 | CCC12CCCN3CCC4(c5ccc(OC)c(O)c5N(C(C)=O)C4CC1)C32 (stereo not given) | 0.655
32 | COc1cccc2c1cc([N+](=O)[O-])c1c(C(=O)O)cc3c(c12)OCO3 | 0.158
33 | C=CCCN1C[C@@H]2C[C@@H](C1)c1cccc(=O)n1C2 | -0.00507
34 | CC(=O)c1c(O)c(C)c(O)c(Cc2c(O)c3c(c(C(=O)/C=C/c4ccccc4)c2O)OC(C)(C)C=C3)c1O | -1.16
35 | C[C@]1(C(=O)O)CCC[C@]2(C)c3cc(O)ccc3CC[C@@H]12 | -1.23
36 | C[C@]12CC[C@H](O)C[C@H]1CC[C@@H]1[C@@H]2C[C@@H](O)[C@]2(C)[C@@H](C3=CC(=O)OC3)CC[C@]12O | -7.45
37 | C[C@]12CC[C@H](O)CC1=CC[C@@H]1[C@@H]2CC[C@]2(C)C(=O)CC[C@@H]12 | 1.29
38 | COc1ccc2c3c([nH]c2c1)C(C)=NCC3 | -2.05
39 | C[C@@H]1O[C@@H](O[C@H]2C[C@@H](O)[C@]3(CO)[C@H]4[C@H](O)C[C@]5(C)[C@@H](C6=CC(=O)OC6)CC[C@]5(O)[C@@H]4CC[C@]3(O)C2)[C@H](O)[C@H](O)[C@H]1O | -3.87
40 | CN[C@@H](Cc1c[nH]c2ccccc12)C(=O)O | 0.0662
